Source: ChEMBL document CHEMBL3988442, “University of Dundee, Small-Polar-MMV Screening Library” (2021)
In all, about 48,000 compounds went through this assay and about 13,000 (27%) showed an effect of 50% or more. This is one part of the list.

system: Wolbachia pipientis; assay: Anti-Wolbachia Cell-Based Screen; assay type: functional; parameters: scale not given: in the data most compounds retested in dose-response had high values; details: 5 µM

| SMILES | Percent Effect |
| --- | --- |
| CC(C)n1ccnc1CN1CCOC(CCc2ccccc2)C1 (stereo not drawn) | -13.14% |
| O=C(N[C@@H]1CN(Cc2cccs2)[C@@H]2CCCO[C@@H]21)C1CC1 | -17.92% |
| COCC(=O)N1CCc2nc(-c3cnccn3)nc(O)c2C1 | 104.8% |
| CCCN(C(=O)CN1CCN(CCO)CC1)C1=CCCCC1 | 10.87% |
| O=c1[nH][nH]cc1-c1ccnc(NCCc2ccc(F)cc2)n1 | 99.64% |
| CCC(C)N(Cc1sccc1C)C(=O)c1cc(N)ccn1 (stereo not drawn) | 107.3% |
| CN(CCN(C)S(=O)(=O)CC1CCOCC1)c1ccccc1 | -10.63% |
| CC(C(N)=O)N1CCc2onc(-c3cccc(F)c3)c2C1 (stereo not drawn) | 31.58% |
| Cc1nc(CN2CCOCC3(CCN(c4cccnc4)CC3)C2)cs1.O=C(O)C(F)(F)F.O=C(O)C(F)(F)F | 4.008% |
| Cc1cc(C(=O)N2CCc3nc(N4CCOCC4)nc(C)c3C2)c(C)o1.O=CO | 94.45% |
| COCC(=O)NC[C@@]1(COc2cccnc2)C[C@@H](O)[C@@H](O)C1.Cl | -0.8237% |
| Cc1nc(C)n(CC2CCCN(CCC(=O)Nc3cc(C)on3)C2)n1 (stereo not drawn) | 101.8% |
| CC(=O)N1CCN2C[C@H](CO)[C@@H](c3ccccc3)[C@H]2C1 | 95.75% |
| Cc1ncccc1OC1(C(=O)NCCC2CCCN2C)CCNCC1 (stereo not drawn) | 17.07% |
| O=C(O)C(F)(F)F.O=C(O)[C@]12CCCN(CC3CCOC3)C[C@H]1CN(c1ncccn1)C2 (stereo partly drawn) | 119% |
| CN(C)CCNC(=O)c1ccc2c(-c3nccs3)noc2c1 | -16.02% |
| CC(C)CN(CC(O)c1ccccc1)C(=O)Nc1nccs1 (stereo not drawn) | 92.63% |
| Cc1cc(C)n(CC2CCCN2CCCS(N)(=O)=O)n1 (stereo not drawn) | -6.761% |
| Cn1ccnc1C(=O)NC[C@@H]1OC[C@H]2CN(CC3CC3)CC[C@H]21.O=C(O)C(F)(F)F | -43.28% |
| CC(C)c1nnc2n1CCN(C(=O)c1ccccc1OCC1CC1)C2 | -3.948% |
| CN1CC(=O)N(c2cnn(C)c2)CC12CCN(C(=O)c1ccsc1)C2.O=C(O)C(F)(F)F (stereo not drawn) | -13.31% |
| CC(C)(C)c1ccc2c(c1)CCN2C(=O)c1ccc(=O)[nH]n1 | -4.388% |
| Cc1cnn(CC2CN(Cc3cccc(OCC(N)=O)c3)CCO2)c1 (stereo not drawn) | -6.391% |
| O=C(c1cc[nH]n1)N1CCc2ncnc(NCc3ccccn3)c2CC1 | -6.382% |
| Cc1nc(C2CCCN2CCCS(=O)(=O)N(C)C)no1 (stereo not drawn) | -21.09% |

| SMILES | Percent Effect |
| --- | --- |
| CCCc1n[nH]c(C2CN(C(=O)Cn3ccccc3=O)CCO2)n1 (stereo not drawn) | 125.8% |
| Cc1nn(C)c(C)c1-c1ccnc(N2CCCN(CC(C)C)CC2)n1 | 93.07% |
| CC(C)N(Cc1ccc(C#N)cc1)C(=O)Nc1ccncc1 | -13.59% |
| COCCN1CCC(CNC(=O)Nc2ccc(-c3ccccc3)cc2)C1 (stereo not drawn) | -0.2028% |
| COCCN1CCC2(CC1)CC(CC(N)=O)c1ccc(F)cc12 (stereo not drawn) | 8.076% |
| O=C(NC[C@H]1OC[C@@H](NC2CCOCC2)[C@@H]1O)c1cccs1 | -3.226% |
| Cc1ccccc1COCCOCn1c(C)cc(=O)[nH]c1=O | 116.8% |
| CCc1noc(C(C)SCCS(C)(=O)=O)n1 (stereo not drawn) | 3.138% |
| CCn1nc(C)cc1C(=O)OCCNc1ncnc2ccccc12 | -8.299% |
| CN(Cc1ccsc1)C(=O)c1cccc(NS(C)(=O)=O)c1 | 8.391% |
| CCn1cc(CN(C)S(=O)(=O)c2cnn(CC)c2C)c(C)n1 | -1.191% |
| Cn1ccc(C(=O)NC2CCC23CCN(CC2CCOCC2)CC3)c1.O=C(O)C(F)(F)F (stereo not drawn) | 102.1% |
| Cc1ccccc1S(=O)(=O)CCOC(C)C | -3.521% |
| CCCc1cc(C(=O)N2CCCC2c2cccnc2)[nH]n1 (stereo not drawn) | 15.07% |
| CC(NC(=O)C1CCN(C(=O)C2CC2)CC1)c1nncn1C(C)C (stereo not drawn) | -33.62% |
| Cc1cn2c(CN(C)C(=O)c3cnc(N)c(Cl)c3)c(C)nc2s1 | 7.837% |
| Cc1nn(C)c(C)c1OCC(=O)NCC(O)c1ccsc1 (stereo not drawn) | 4.904% |
| N#Cc1cccc(N2CCCC(CO)(CCOc3ccccc3)C2)n1 (stereo not drawn) | -9.375% |
| CCOc1ccccc1C(N)CC(C)C (stereo not drawn) | -6.989% |
| CN(CC(F)F)C(=O)c1cn(-c2ccc(Br)cc2)cn1 | 1.903% |
| CN(Cc1cnn(C)c1)C(=O)c1ccnc(OC2CCC2)c1 | -14.79% |
| Clc1ccccc1-c1cc(CNc2ncnc3c2CCNCC3)no1 | 100.4% |
| CCN(C)c1ncnc2c1CCN(Cc1nccs1)CC2.O=C(O)C(F)(F)F.O=C(O)C(F)(F)F | -6.805% |
| CC(C)c1noc(C(C)N2CCN(Cc3noc(C(C)(C)C)n3)CC2)n1 (stereo not drawn) | 117.7% |
| CCCNC(=O)Cn1nc(C(C)C)c2cnn(C(C)(C)C)c2c1=O | 13.78% |

| SMILES | Percent Effect |
| --- | --- |
| O=C(C1CCOCC1)N1CCN(CC2CC2)c2ncccc2C1 | -9.379% |
| CC(C)(C)C(O)CN1CCN(C(=O)c2cccc3[nH]ncc23)CC1 (stereo not drawn) | -4.967% |
| Cc1cccc(COC[C@@]23CCC[C@@H]2CN(S(=O)(=O)N(C)C)C3)n1.O=C(O)C(F)(F)F | -15.69% |
| COCC1CCN(C(=O)c2cc(-c3ccco3)nc3c(Cl)cccc23)C1 (stereo not drawn) | -13.75% |
| Cc1nc(C)n(CC2CCCN(CCOc3ccccc3C#N)C2)n1 (stereo not drawn) | 99.48% |
| NC(=O)CS(=O)(=O)Cc1ccc(OCc2ccc(F)cc2)cc1 | -22.33% |
| Cc1ccc(NS(=O)(=O)c2cccc(C#N)c2)c(CN(C)C)c1 | 5.777% |
| CS(=O)(=O)N1CCc2[nH]cnc2C12CCN(C(=O)c1cccnc1)CC2 | -96.76% |
| COc1ccc(C(C)NCc2nnc(C)s2)cc1F (stereo not drawn) | -18.95% |
| CC(C)NC(=O)N1CCN(CC2CC2)CC2(CC(=O)N(C)C2)C1.O=C(O)C(F)(F)F (stereo not drawn) | 10.52% |
| O=C(c1cccnc1N1CCOC(c2ccc(Cl)cc2)C1)N1CCCC1 (stereo not drawn) | 19.68% |
| O=c1oc(-c2ccc(F)cc2)nn1CN1CCCCC1 | 107.7% |
| COc1ccccc1OC1CCN(C(=O)c2cccc(O)c2C)CC1 | 0.8848% |
| CC(CO)NC(=O)Nc1ccc(CC#N)cc1 (stereo not drawn) | -17.07% |
| CN(C)CCCNC(=O)c1ccccc1NC(=O)c1cc(Cl)ccc1Cl | 87.51% |
| CCc1nc2n(n1)CC(Nc1nc(C)cc(N(C)C)n1)CC2 (stereo not drawn) | 2.422% |
| NC(=O)c1ccnc(N2CCN(Cc3ccc(F)cc3Cl)CC2)c1 | 9.794% |
| COCCCc1nc(-c2ccc(S(=O)(=O)N3CCCC3)cc2)cs1 | 23.72% |
| Cc1cc(C)nc(CN(C)C(=O)c2ccccc2C2CCNC2)c1 (stereo not drawn) | -11.76% |
| c1ccc(C(CC2CN(Cc3ncc[nH]3)CCO2)c2ccccc2)cc1 (stereo not drawn) | 116.4% |
| c1ccc(CCN2CCCC2c2ccnc(Nc3cnccn3)n2)cc1 (stereo not drawn) | 169.2% |
| CCn1ncc(S(=O)(=O)N[C@@H]2CC[C@@H](n3ccnc3)[C@@H]2O)c1C | 136.9% |
| C=C(C)CN1CCCC1c1nc(Cc2ccc(F)cc2)no1 (stereo not drawn) | 3.064% |
| CO[C@H]1CN(C(=O)c2cccnc2)[C@@H]2CCCO[C@H]12.O=C(O)C(F)(F)F | 121% |
| CCCc1nc(N2CCN(CC)CC2)c2c(n1)c(C)nn2CC | -11.71% |

| SMILES | Percent Effect |
| --- | --- |
| COc1ccc(C2SC(C)=Nc3c2c(=O)[nH]n3C2CCCCC2)cc1O (stereo not drawn) | 9.619% |
| CS(=O)(=O)NCc1cncc2c1CCN(C(=O)c1ccccn1)C2 | 100.5% |
| Cc1cccc(C(=O)N2CCN(c3ccc(-n4cccc4)nn3)CC2)c1 | 0.6328% |
| COCC(=O)N1CCOC2(CCCN(c3cnccn3)C2)C1.O=C(O)C(F)(F)F (stereo not drawn) | -12.12% |
| O=C(NCCn1ccnc1)c1cc(Br)c[nH]1 | -7.332% |
| O=C(O)[C@@H]1OCC(=O)N(Cc2cccc(Cl)c2)[C@@H]1c1ccccc1 | 105.3% |
| O=C(NC1CCOCC1)C1CC(=O)N(Cc2ccccn2)C1 (stereo not drawn) | -4.932% |
| Cn1nc(C(=O)N2CCCCC2c2nc3cc(F)ccc3[nH]2)ccc1=O (stereo not drawn) | 6.226% |
| CC(=O)c1cccc(NC(=O)CN2CCCC(C3OCCO3)C2)c1 (stereo not drawn) | 1.142% |
| O=C(O)C(F)(F)F.c1cncc(N2CCC3(CCCN(c4ccncc4)C3)CC2)c1 | 92.43% |
| CN1CCN(c2ccc(NCc3ccc(OC(F)(F)F)cc3)cn2)CC1 | -13.31% |
| CCSCCOC(=O)CCCc1ccc2c(c1)CC(=O)N2 | -3.889% |
| Cc1cccc(C(=O)N2C[C@@H](OCc3cccnc3)[C@H]3OCCC[C@@H]32)n1.O=C(O)C(F)(F)F.O=C(O)C(F)(F)F | 19.74% |
| Cc1cnn(CC2CCCCN2C(=O)c2ccc3[nH]nnc3c2)c1 (stereo not drawn) | -1.412% |
| Cc1ccc(C(=O)N2CCO[C@H]3[C@H](OCc4ccccn4)CC[C@@H]32)o1.O=C(O)C(F)(F)F | -0.009897% |
| O=C(c1ccnnc1)N1C[C@@H]2CC[C@H](Oc3cccc(F)c3)[C@@H]2C1 | -13.73% |
| CCOCC(=O)N1C[C@@H](O)[C@H](NC(C)=O)C1 | 181% |
| CCC[C@@H]1CN(C(=O)c2cc3ccccc3s2)C[C@H]1NS(C)(=O)=O | -8.95% |
| CCc1[nH]c2c(CNC(=O)[C@@H]3CCCN3C)cc(C)cc2c1C | 16.75% |
| COC(=O)c1ccc(Cl)c(CN(C)Cc2ncnn2C)c1 | -12.36% |
| Cc1cccc(CS(=O)(=O)CC(=O)NCCCOC(C)C)c1 | -2.072% |
| Cc1cccc(C(=O)N2CCCn3c(CN4CCCCC4)nnc3C2)c1 | -5.352% |
| CC(C)c1cc(CN2CCC(CC(=O)O)CC2)no1 | 25.42% |
